# Laboratory results: PubChem BioAssay (NCI)
# The panel holds about 83,000 compounds, 20% with a hit somewhere; the sample as a whole holds those more often.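 Cell lines were cultured in 96-well plates, exposed to a single compound concentration, and assessed for percent growth 48 hours later.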 Unmarked numbers belong to inactive results. Calls of active or inactive are those of the source. The calls were made as follows: active = growth percent below 10; inactive = the rest.
# Tests used:
# Assay in all cases: NCI-60 one-dose screen, 48 h (100 = growth as untreated, 0 = no growth, -100 = all killed)
# Conditions in all cases: 10 µM
# HCT-15 colon = tested on: HCT-15 colon
# HT29 colon = tested on: HT29 colon
# SNB-75 CNS = tested on: SNB-75 CNS
# SNB-19 CNS = tested on: SNB-19 CNS
# U251 CNS = tested on: U251 CNS
# PC-3 prostate = tested on: PC-3 prostate
# SK-MEL-5 melanoma = tested on: SK-MEL-5 melanoma
# UACC-62 melanoma = tested on: UACC-62 melanoma
# LOX IMVI melanoma = tested on: LOX IMVI melanoma
# SK-MEL-28 melanoma = tested on: SK-MEL-28 melanoma
SMILES,growth (HCT-15 colon),growth (HT29 colon),growth (SNB-75 CNS),growth (SNB-19 CNS),growth (U251 CNS),growth (PC-3 prostate),growth (SK-MEL-5 melanoma),growth (UACC-62 melanoma),growth (LOX IMVI melanoma),growth (SK-MEL-28 melanoma)
CCCn1c(=O)c2[nH]c(-c3ccc(OCc4nc5ccc(C#N)cc5[nH]4)cc3)nc2n(CCC)c1=O,84.7%,88.5%,84.9%,80.8%,70.6%,55.4%,83.4%,49.2%,46.5%,90.8%
O=[N+]([O-])c1ccc(-c2nc(-c3ccccc3)c(-c3ccccc3)n2-c2ccc(S(=O)(=O)Nc3ncccn3)cc2)cc1,23.8%,41.4%,44.1%,27.3%,35.8%,29.7%,28.4%,42%,28%,36.2%
CC(=O)Nc1ccc(-c2cn(-c3cccc(C(=O)Nc4ccc(Cl)c(C(F)(F)F)c4)c3)nn2)cn1,-57.8% (active),-50.3% (active),88%,-35.3% (active),-59.5% (active),1.58% (active),38.5%,-62.4% (active),-90.8% (active),-80.6% (active)
O=C(Nc1ccncc1)c1ccc(-n2c(=O)[nH]c3ccccc3c2=O)cc1,97.9%,105%,107%,91.1%,99.7%,92.4%,90.8%,76.9%,83.9%,104%
Cc1nn(-c2ccccc2)c2ncn(CC(=O)N/N=C/c3c[nH]c4ccccc34)c(=O)c12,89.2%,99.5%,78.5%,91.5%,83.8%,65.4%,85.5%,80.7%,84.4%,114%
COc1cccc2nc(Nc3cccc(NC(=O)c4ccc(CN5CCCN(C)CC5)c(C(F)(F)F)c4)c3)ccc12,-100% (active),-72% (active),-84.5% (active),-99.3% (active),-55.6% (active),-69.8% (active),-96.9% (active),-74.1% (active),-98.8% (active),-100% (active)
COc1csc(/C=N/NC(=O)c2[nH]c3ccc(Br)cc3c2-c2ccccc2)c1,0.545% (active),-30.8% (active),4.17% (active),29.1%,9.71% (active),14.9%,-37.2% (active),20.3%,12.6%,35.3%
CC(=O)Nc1ccc(-c2cn(-c3cccc(C(=O)Nc4cc(CN5CCOCC5)cc(C(F)(F)F)c4)c3)nn2)cn1,-86.2% (active),-11.4% (active),-78% (active),-88.5% (active),-71.9% (active),-69.7% (active),-100% (active),-98.1% (active),-98.6% (active),-99.2% (active)
CC(C)(C)Nc1nc2cc(Cl)c(Cl)cc2nc1S(C)(=O)=O,-35.8% (active),47.4%,45.1%,102%,68.7%,54%,-17.4% (active),52.9%,-98% (active),62.3%
COc1ccc2[nH]c(=O)c(CSc3ccc(Nc4nccc(-c5ccc(Cl)cc5)n4)cc3)cc2c1,97%,104%,110%,71.6%,94.2%,83.2%,98.4%,105%,89%,109%
C/C(=C\CSc1ccccc1C(=O)O)CCCC(C)CCCC(C)CCCC(C)C (stereo not given),21.5%,59.4%,114%,80.4%,46.8%,41%,24.8%,42.5%,26.3%,71.5%
COc1cc(/C=C/C(=O)c2ccc(NC(=O)CN3C(=O)NC(C)(c4ccccc4)C3=O)cc2)cc(OC)c1OC (stereo not given),11.8%,-2.37% (active),83.8%,42.6%,-15.7% (active),31.9%,44.7%,41.6%,-46.1% (active),49.8%
COc1ccccc1NCc1ccc(CO)n1-c1ccc(C)cc1,96.7%,102%,80.2%,94.9%,96.1%,80.2%,100%,83.8%,86.5%,106%
N#Cc1c(-c2ccc(F)cc2)nc(SCc2ccc([N+](=O)[O-])cc2)nc1N1CCOCC1,72.8%,86.6%,7.62% (active),46%,55.3%,59.1%,61.9%,62.7%,84.7%,82.1%
Cc1cc(=O)oc2cc(OCCCCOc3ccc(/C=C/C(=O)Nc4cccc(Cl)c4)cc3)ccc12,60.3%,86.4%,87.7%,74.7%,56.8%,91.2%,60.6%,75.3%,64.4%,86.8%
CN1CCN(c2ccc(C(=O)/C=C/c3ccc(OC(F)F)cc3)cc2)CC1,-49.1% (active),13.4%,73.8%,47.4%,-15.6% (active),25.5%,52.9%,44.6%,-100% (active),67.5%
Cc1ccc2nc(COc3ccc(C(=O)NNC(=S)NC(=O)c4ccccc4)cc3)[nH]c2c1,14.9%,43.6%,41.6%,52.4%,43.3%,50.2%,46.1%,51.9%,34%,55.6%
CCCCSc1nc(Nc2ccc(/C(C)=N/NC(N)=S)cc2)c(C#N)c(-c2ccccc2)n1,38.4%,61.2%,96.8%,50%,18.8%,28.9%,54.9%,64.5%,5.73% (active),66.3%
CCCCSc1nc(Nc2ccc(/C(C)=N/NC(N)=S)cc2)c(C#N)c(-c2ccc(F)cc2)n1,62.7%,60.3%,53.5%,20.7%,7.7% (active),28.6%,75%,49.3%,6.74% (active),64%
Cc1ccn2c(C(=O)c3ccc(Br)cc3)cc(-c3cc(-c4ccc(N(C)C)cc4)c(C#N)c(N)n3)c2c1,39.7%,34.6%,118%,67.8%,19.9%,64.4%,53.1%,76.7%,30.7%,51.1%
CC(=O)Nc1ccc(-n2cnc3cc(-c4ccc(O)cc4)ccc32)cc1F,5.21% (active),-9.81% (active),24.1%,36.2%,16.7%,22.8%,12.5%,13.9%,27.8%,49.4%
COc1ccc(-c2cc(C(=O)N=Nc3c(O)[nH]c4ccc(F)cc34)c3ccccc3n2)cc1,21.5%,61.9%,84.6%,44.1%,7.34% (active),76.6%,72.4%,81.4%,24.1%,81.1%
O=C(NO)c1ccc(-c2nc3ccc4[nH]ncc4c3c3c2CCCC3)cc1,-11% (active),6.1% (active),-77.1% (active),-19.4% (active),-39.1% (active),15.8%,-88.9% (active),-65.8% (active),-90.6% (active),-55% (active)
COc1ccc(/C(C)=N/N=C2C(=O)N(C)c3ccc(Br)cc32)cc1S(N)(=O)=O,75.1%,101%,6.59% (active),34.7%,51.7%,73.7%,88.2%,73.8%,74.6%,90.3%
CC(=O)NS(=O)(=O)c1ccc(NC(=O)CSC2=NC(c3ccccc3)C(C(C)=O)=C(C)N2)cc1 (stereo not given),101%,114%,99%,104%,116%,110%,101%,98.5%,94.9%,107%
O=C(O)CCCCCCCCCCN1C(=O)/C(=C/c2cnc(-c3ccccc3)s2)SC1=S,80.7%,126%,124%,100%,59.5%,95%,93.1%,76.4%,32.1%,97.4%
